BAZ2B block = qHTS Assay for Inhibitors of BAZ2B | AID 504333, 2011 | Bromodomain adjacent to zinc finger domain protein 2B (Homo sapiens), Q9UIF8 | AlphaScreen BAZ2B-H3K14Ac peptide displacement | Potency, µM (top dose mostly 114 µM), inactives show at the highest dose activity change, negative = inhibition, hits mostly inhibitors | 4.4% of 360,000 active; further: on the % scale 0 is the no-effect control and ±100 the full control effect; nearly all actives have a fitted effect of over 60% in size
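AlphaScreen displacement: compounds (up to 110uM) incubated 30 min at room temperature with a preformed 50 nM BAZ2B/50 nM biotinylated H3K14Ac peptide complex in PBS pH 7.4 with Tween-20. Donor and acceptor beads at 10 ug/mL final added, 20 min light-protected before reading.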
HP1b chromo inh = HTS for Inhibitors of HP1-beta Chromodomain Interactions with Methylated Histone Tails; Chromobox protein homolog 1 (Homo sapiens), P83916; AlphaScreen HP1-beta / biotin-H3K9me3 peptide binding; Potency, µM (doses to about 114 µM), inactives show top-dose activity change, negative = inhibition, most hits filed as inhibitors; 0.56% of 390,000 active; AID 540317, 2011; further: nearly all actives have a fitted effect of over 70% in size
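AlphaScreen: HP1-beta (50 nM) preformed 30 min with biotin-H3(1-18)K9me3 peptide (50 nM) in PBS pH 7.4, 0.01% Tween-20. Compound added for 30 min at RT, then streptavidin donor/nickel chelate acceptor beads (10 ug/mL) for 30 min.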
Sfp PPTase inh = qHTS Assay for Inhibitors of Bacillus subtilis Sfp phosphopantetheinyl transferase (PPTase); 4'-phosphopantetheinyl transferase ffp (Bacillus subtilis), Q9F4F7; Biochemical Sfp PPTase activity, qHTS; Potency, µM, for inactives: largest response in the series, negative = inhibition, actives largely listed as inhibitors; 3.5% of 310,000 active; AID 1490, 2009;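 further: the enzyme is Sfp with the accession as filed and its product quenches rhodamine fluorescence; 0% = enzyme reaction without inhibitor and -100% = no enzyme wells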
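Fluorescence-quenching assay with 15 nM Sfp, 5 uM rhodamine-CoA and 12.5 uM BHQ-2-labelled ybbR peptide in pH 7.6 Hepes/MgCl2 buffer. Enzyme was pre-incubated with compound for 15 min at room temperature. Rate was taken from the 30-min fluorescence change (525/598 nm).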
G9a block = qHTS Assay for Inhibitors of Histone Lysine Methyltransferase G9a. Potency, µM (series often up to 102 µM), inactives show at the highest dose activity, negative = inhibition, usual class: inhibitors. Histone-lysine N-methyltransferase EHMT2 (Homo sapiens), Q96KQ7. 8.8% of 350,000 active. G9a H3K9 monomethylation, AlphaScreen, 2 h; further: on the % scale 0 is the no-effect control and ±100 the full control effect; nearly all actives have a fitted effect of over 75% in size
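Enzyme 20 nM + cpd, 15 min RT; add b-H3K9 pep 500 nM / SAM 20 uM; 2 h RT; anti-H3K9me1 Ab 0.5 ug/mL + SA donor / anti-rabbit acceptor beads 20 ug/mL each, 10 min; AlphaScreen read.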
PLK1 PBD inh = qHTS for Inhibitors of PLK1-PDB (polo-like kinase 1 - polo-box domain): Primary Screen. 2.8% of 360,000 active. Potency, µM, for the others: max response, negative = inhibition, hits mostly inhibitors. Plk1 PBD binding of FITC phosphopeptide, fluorescence polarization. AID 720504, 2013; further: series mostly up to about 57 µM; on the % scale 0 is the no-effect control and ±100 the full control effect; nearly all actives have a fitted effect of over 65% in size
JMJD2A Tudor = qHTS Assay for Inhibitors of JMJD2A-Tudor Domain. AlphaScreen JMJD2A-Tudor / H3K4me3 peptide binding. Potency, µM (doses to about 114 µM), without a hit: at the top dose activity change, negative = inhibition, actives largely listed as inhibitors. 4.4% of 390,000 active; further: on the % scale 0 is the no-effect control and ±100 the full control effect; nearly all actives have a fitted effect of over 50% in size
Target sequence (O75164 whole entry, looked up, the tested form may be a part): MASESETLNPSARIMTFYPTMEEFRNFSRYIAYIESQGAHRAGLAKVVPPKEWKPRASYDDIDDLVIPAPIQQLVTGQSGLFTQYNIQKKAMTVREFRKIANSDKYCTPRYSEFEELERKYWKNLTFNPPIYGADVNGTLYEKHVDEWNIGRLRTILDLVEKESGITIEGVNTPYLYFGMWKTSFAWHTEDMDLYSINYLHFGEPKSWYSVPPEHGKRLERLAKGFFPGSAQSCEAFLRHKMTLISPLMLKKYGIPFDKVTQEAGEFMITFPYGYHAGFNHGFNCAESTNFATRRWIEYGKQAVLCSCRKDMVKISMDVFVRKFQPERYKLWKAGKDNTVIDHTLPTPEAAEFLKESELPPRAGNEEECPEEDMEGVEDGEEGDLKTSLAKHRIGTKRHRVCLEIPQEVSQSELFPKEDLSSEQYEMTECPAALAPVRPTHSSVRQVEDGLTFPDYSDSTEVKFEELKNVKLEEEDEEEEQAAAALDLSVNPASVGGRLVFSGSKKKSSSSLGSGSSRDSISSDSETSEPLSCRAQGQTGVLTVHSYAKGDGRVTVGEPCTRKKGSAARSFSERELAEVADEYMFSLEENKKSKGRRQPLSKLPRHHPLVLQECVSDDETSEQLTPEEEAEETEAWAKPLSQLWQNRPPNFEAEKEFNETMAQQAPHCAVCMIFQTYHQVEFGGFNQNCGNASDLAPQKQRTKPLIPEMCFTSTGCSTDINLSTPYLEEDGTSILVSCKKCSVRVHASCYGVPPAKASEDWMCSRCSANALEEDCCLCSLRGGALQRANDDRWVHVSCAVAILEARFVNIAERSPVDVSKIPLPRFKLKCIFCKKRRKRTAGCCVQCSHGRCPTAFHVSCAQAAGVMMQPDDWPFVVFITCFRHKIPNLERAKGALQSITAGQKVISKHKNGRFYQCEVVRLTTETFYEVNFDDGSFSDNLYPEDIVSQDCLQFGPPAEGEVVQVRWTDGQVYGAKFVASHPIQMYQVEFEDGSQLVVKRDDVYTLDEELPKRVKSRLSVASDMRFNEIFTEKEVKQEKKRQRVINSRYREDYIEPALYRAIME
* hit, by the source's call; ? = inconclusive; / = not tested or not shown; ! = a repeat was not active; [ ] = another dose, or the depositor's remark. Rows were chosen to be rich in hits. Some 12% of all compounds tested hit in one or more screens of this group. The call rests on the fitted dose curve; in most records, active means well fitted curve in the direction sought with a large enough effect; inconclusive means small, poorly fitted or top-dose-only effect, or another doubt; inactive means no such curve, though single readings can be large; an effect the other way counts as inactive or inconclusive. Potency means the concentration at half of the fitted maximal effect.

SMILES	BAZ2B block	HP1b chromo inh	Sfp PPTase inh	G9a block	PLK1 PBD inh	JMJD2A Tudor
O=C(CSc1nnc(-c2ccc(O)cc2)n1Cc1ccco1)c1cccs1	-37.6%	14.3%	?	?	-12.9%	-27.6%
O=C(NCSc1ccnc(SCNC(=O)c2ccc(F)cc2)n1)c1ccc(F)cc1	-30.1%	19.7%	8.91µM*	2.82µM*	-8.1%	-28.6%
COc1ccc(C(CCN2CCCC(C)C2)c2c(OC)cc(OC)c3c(C)cc(=O)oc23)cc1 (stereo not given)	-1.9%	9.7%	-12.6%	7.6%[59 µM]	-6.0%	-27.6%
COc1cc(C(=O)N(Cc2ccccc2)c2cccc(C)c2)ccc1OCC(=O)N1CCOCC1	/	/	/	/	-6.9%	/
O=C1C2C3C=CC(C4CC34)C2C(=O)N1/N=C/c1ccc(-c2ccc(F)cc2[N+](=O)[O-])o1 (stereo not given)	?	-23.8%	-24.3%	8.91µM*	-3.0%	?
O=C1NC(=Nc2ccccc2Cl)S/C1=C\c1cc([N+](=O)[O-])ccc1O	?	15.9%	?	35.5µM*	-21.2%	?
Cc1[nH]nc(N)c1N=Nc1ccc(Br)cc1	39.8µM*	/	0.4%	/	/	/
Cc1ccccc1-c1cc2nc(NCCN3CCCC3)n(C)c(=O)c2s1	/	/	/	/	-10.7%	/
O=C1C(=O)N(Cc2ccco2)C(c2cccc(Cl)c2)/C1=C(\O)c1ccc2c(c1)OCCO2 (stereo not given)	?	-14.3%	?	?	-22.1%	79.4µM*
Cc1ccc2c(CN3CCCCC3CCO)cc(=O)oc2c1 (stereo not given)	3.1%	32.0%	10.7%	25.1µM*	-1.8%	0.3%
CCOC(=O)Cc1csc(NC(=O)CSc2nc(-c3ccccc3)c(C#N)c(=O)[nH]2)n1	-5.9%	26.1%	20.5%	?	-6.8%	-13.3%
Cc1sc2nc(CSC(C)C(=O)N(C)CC(=O)Nc3ccccc3C(F)(F)F)[nH]c(=O)c2c1C (stereo not given)	2.6%	9.6%	/	?	-11.0%	-20.5%
CCc1ccc(OCC(=O)O/N=C(\N)c2ccncc2)cc1	11.6%	59.3%	-8.7%	/	1.1%	4.8%
O=C(CN1C(=O)CSC1=O)Nc1ccc(N2CCOCC2)cc1	7.2%	20.0%	-11.6%	15.8µM*	-7.5%	-0.3%
CSCc1ccc(C(=O)N2CCC(CCC(=O)N(C)Cc3ccccc3)CC2)o1	2.9%	40.3%	50.1µM*	26.4%	-14.4%	-14.4%
COc1cc(/C=C/C(=O)c2ccc(O)cc2O)ccc1O	/	/	-29.7%	/	/	/
COC(=O)CC1c2ccccc2C=C(/C=C/c2ccc3c(c2)OCO3)N1C(=O)OC (stereo not given)	/	/	0.6%	/	/	/
FC(F)(F)c1ccc(C2Nc3cccc4cccc(c34)N2)cc1	39.8µM*	-18.0%	-0.5%	35.5µM*	-28.2%	?
COc1ccc(C/C(C)=N/NC(=S)Nc2ccc(Cl)cc2)cc1	-34.3%	11.2%	?	7.08µM*	-14.6%	-17.9%
COc1ccc(N2CCN(C(=O)c3c(C)oc4ncn(CC(C)C)c(=O)c34)CC2)cc1	2.8%[57.1 µM]	22.8%	/	?	/	-11.7%
CN(CC(=O)Nc1cccc(F)c1)C(=O)c1cc(=O)[nH]c2ccccc12	9.8%	35.3%	/	8.91µM*	-21.1%	-5.4%
COc1cc(NC(=O)Nc2cccc(Cl)c2)c(OC)cc1NC(=O)CN1CCCCC1	39.8µM*	?	4.0%	12.6µM*	2.9%	44.7µM*
O=C(Nc1ccc(C(F)(F)F)cc1)C1(c2cccs2)CCOCC1	6.2%	42.1%	/	-3.1%[59 µM]	/	3.9%
CC(C)(C)NC(=S)Nc1ccc(Nc2ccccc2)cc1	28.2µM*	-38.8%	?	11.2µM*	29.9µM*	31.6µM*
CC1(C)CC(=O)C(N=Nc2cc(S(=O)(=O)N3CCOCC3)ccc2Cl)=C(O)C1	56.2µM*	34.2%	-2.3%	50.1µM*	-2.8%	2.1%
SMILES	BAZ2B block	HP1b chromo inh	Sfp PPTase inh	G9a block	PLK1 PBD inh	JMJD2A Tudor
O=C(Cc1cccc2ccccc12)Nc1ccc(Br)cc1C(=O)O	-1.2%	27.4%	-19.6%	?	-23.4%	0.4%
CCn1cc(C(=O)Nc2ncccc2O)c(=O)c2cc(F)c(N3CCN(C(=O)c4ccco4)CC3)cc21	-7.5%	16.6%[57 µM]	20.5%	-5.8%	2.4%	-13.5%
O=C(CCc1ccc(O)c(O)c1)N/N=C/c1ccc2c(c1)OCO2	-29.9%	?	39.8µM*	/	-1.2%	?
CC1CCc2sc(C(=O)N(C)CC(=O)Nc3ccc(N4CCOCC4)cc3)cc2C1 (stereo not given)	?	-21.1%	-1.6%	35.5µM*	-8.0%	?
CCCCc1cc(-c2n[nH]c(=S)o2)c2ccccc2n1	?	15.9%	-6.7%	4.47µM*	?	-25.1%
Cc1ccc2occ(C3N[C@H](C(=O)O)CS3)c(=O)c2c1 (stereo not given in full)	?	?	50.1µM*	31.6µM*	?	7.94µM*
COc1cc(C2NC(C(=O)O)CS2)ccc1OCc1ccccc1C#N (stereo not given)	-2.8%	/	17.8µM*	20µM*	/	/
CCSc1nnc(NC(=O)CSc2nnc(Cc3cccn3C)n2CCc2ccccc2)s1	?	28.8%	-10.2%	3.3%[12.7 µM]	-11.2%	-16.0%
CCOc1cc(C(=O)N(Cc2nc(-c3ccc(C)cc3)no2)C(C)C)cc(OCC)c1OCC	0.4%	27.2%	/	0.3%[59 µM]	/	-6.1%
Nc1ccc2nc[nH]c2c1	-35.3%	6.3%	-19.8%	50.1µM*	?	?
Cc1c(C(c2ccccc2)c2c(C)n(C)n(-c3ccccc3)c2=O)c(=O)n(-c2ccccc2)n1C	-7.7%	28.1%	14.9%	17.2%	5.8%	-6.6%
CCN(CC)S(=O)(=O)c1cc(C(=O)OCC(=O)Nc2cccc(Br)c2)ccc1F	4.6%	26.7%	17.7%	2.0%	-9.0%	-11.2%
Nc1n[nH]c(-c2ccccc2[N+](=O)[O-])n1	11.0%	15.0%	13.7%	32.2%[59 µM]	-7.3%	-9.9%
Clc1cc2c(c(Cn3cnc4ccccc43)c1)OCOC2	4.6%	26.3%	18.5%	2.2%[59 µM]	-7.3%	-14.6%
Cc1csc(SCc2ccc(C(=O)O)cc2)n1	-33.7%	24.4%	7.4%	44.7µM*	3.0%	5.3%
